Screens: PubChem, several laboratories
AI-2 QS modul – modulators of Vibrio harveyi AI-2 quorum sensing system; Vibrio harveyi JMH597 AI-2 luminescence/OD600 ratio, 9 h; stronger effect = lower value; strain lacks LuxN and CqsS sensors; 0 = neutral-control median; activity change, % at 7.5 µM; 300,000 compounds, 0.4% hits; in the data active = activity change below about -75%, passing the limit was not always enough;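 also: luminescence divided by OD600 gain over 9 h not by final OD600 alone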
HSP90 inh – HSP90 refolding inhibition in rabbit reticulocyte lysate; AID 1789; 290,000 compounds, 0.91% hits; luciferase refolding luminescence, 3 h; inhibition, % at 5.6 µM;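 active = inhibition above the screen-wide mean plus 3 SD, computed separately per campaign, cut at about 16% in these data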;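 also: 0% = DMSO wells and 100% = 60 µM geldanamycin wells; inhibitors lower the luminescence because luciferase stays unfolded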
GAA850 FXN act – frataxin GAA850 promoter activation. HEK293 lucGAA850 FXN promoter luciferase reporter, 24 h; percent of 10 µM SAHA response. activation, % at 6 µM. 360,000 compounds, 0.56% hits. AID 540364;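 active = activation above the average of all compounds screened plus 3 SD, cutoff fixed separately per campaign, cut at about 7.5% in these data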;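 also: 0% = DMSO wells and 100% = 10 µM SAHA wells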
HSF1 inhib – HSF1 inhibition. NIH3T3-HGL HSE-luciferase, MG132-induced, luminescence 8 h; stronger effect = lower value. activity change, negative = inhibition, % at 7.5 µM (by protocol). 300,000 compounds, 0.77% hits;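 active = more than half of replicate wells show activity change below -50%, luminescence cut by over half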;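 also: luciferase reports HSF-1 transcriptional activity via heat shock element; 0% = median of DMSO wells and -100% = zero luminescence signal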
SMARCA2 act – activators of SMARCA2 function. MG213 cells, MMTV-luciferase reporter, dexamethasone, overnight. activation, % at 9.1 µM. 370,000 compounds, 1% hits. AID 652017; in the data active = activation above about 7.8%;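 also: 0% = vehicle wells and 100% = reference activator wells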
PG9 Ab binder – small molecules binding HIV-1 gp120 antibody PG9. 360,000 compounds, 0.43% hits. inhibition, % at 6.7 µM. TR-FRET gp120-PG9 antibody binding; in the data active = inhibition above about 8.5%
GAA30 counter – counter-screen for GAA850 frataxin promoter activators: GAA30 promoter activation. AID 588350. HEK293 lucGAA30 FXN promoter luciferase, 24 h; DMSO = 0%, 5 µM ipriflavone = 100%. 1,900 compounds, 66% hits. activation, % at 6 µM. shares compounds with GAA850 FXN act;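 active = mean activation above the mean of solvent-only control wells plus 3 SD, cut at about 22% in these data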;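 also: counterscreen of GAA850 promoter hits where activity marks nonselective or luminescence artifacts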
FXN GAA850 conf – confirmation of GAA850 frataxin (FXN) promoter activators; shares compounds with GAA850 FXN act; HEK293 lucGAA850 FXN promoter luciferase reporter, 24 h; 100% = activation by SAHA; activation, % at 6 µM; 1,900 compounds, 86% hits; AID 588351;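 active = mean activation above a set limit taken from the primary screen, cut at about 8% in these data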;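 also: 0% = DMSO wells and 100% = 10 µM SAHA wells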
An asterisk follows results filed as active; ? = inconclusive; · = no result given. In the library only some 3.4% were active in any assay of this set; here they are far more common.

SMILES | AI-2 QS modul | HSP90 inh | GAA850 FXN act | HSF1 inhib | SMARCA2 act | PG9 Ab binder | GAA30 counter | FXN GAA850 conf
O=C(N/N=C/c1ccccn1)c1cc(C2CC2)[nH]n1 | 32 | 1 | 7.6* | 16 | 3 | -2 | 106* | 38*
CCC(N=c1cc(-c2ccc(OC)c(OC)c2)oc2ccc(C)cc12)C(=O)O (stereo not drawn) | 7 | -2 | 4 | ? | 1 | 0 | · | ·
O=C(/C=C/c1cccs1)NC(=S)NNC(=O)c1ccccc1O | 59 | 0 | -5 | 0 | -5 | 0 | · | ·
COC(=O)[C@]12C[C@H](CC(=O)NCCC(C)C)C(=O)N(CCC3=CCCCC3)C1=C[C@H](C1CCCC1)O[C@@H]2C | · | · | · | · | -5 | · | · | ·
CCCn1c2ccccc2c2nnc(SCCN3CCOCC3)nc21 | 7 | 3 | 3 | -3 | -1 | -3 | · | ·
C=CCn1c(SCC(N)=O)nc2scc(-c3ccc(C)o3)c2c1=O | 33 | 10 | 8.2* | -22 | 6 | -4 | 128* | 43*
COc1cc(OC)cc(C(=O)Oc2ccc(/C=N/Nc3nc4ccccc4s3)cc2OC)c1 | 47 | 7 | 8.0* | 40 | -4 | -2 | 116* | 36*
Cc1cc(Cl)ccc1OCCCC(=O)N1CCCCC1 | 24 | -6 | 8.6* | 6 | 5 | 0 | 79* | 31*
Nc1nc(CSc2ccccc2)nc(N2CCCCC2)n1 | 13 | -5 | 7.9* | 4 | 2 | 1 | 98* | 29*
Nc1nc(CSC(=S)N2CCOCC2)nc(Nc2ccc(F)cc2)n1 | 25 | 1 | 6 | 16 | 2 | 0 | · | ·
CCCCNC(=O)N(O)C1N(/N=C/c2ccccc2F)C(=S)SC1(C)C (stereo not drawn) | 22 | -5 | 8.4* | 9 | -3 | 0 | 26* | 7
Cc1ccc(NN2C(=O)C=C(c3ccc(Cl)cc3)C2=O)cc1 | 43 | -2 | 9.5* | 47 | 1 | -1 | -6 | 18*
CN1OC[C@@H]2CN(C(=O)c3ccc([N+](=O)[O-])cc3)[C@H](c3ccccc3Br)C[C@@H]21 | · | · | · | · | -6 | 0 | · | ·
COc1cccc(C(=O)Oc2c(CN3CCOCC3)cc(Cl)c3cccnc23)c1 | 29 | 1 | 8.2* | -21 | 5 | 0 | 16 | 8.3*
Cc1ccccc1C(=O)N1CCC(C(=O)Nc2ccc(S(=O)(=O)N3C(C)CCCC3C)cc2)CC1 (stereo not drawn) | · | · | -2 | · | -4 | 2 | · | ·
COc1ccc(C(=O)CSC#N)cc1OC | -55 | -2 | 12* | 5 | -2 | -4 | 8 | 32*
COc1ccc(/C=C2\SC(=N)N(c3ccc(F)cc3)C2=O)cc1OC | 13 | 2 | 8.3* | -1 | 1 | 0 | 18 | 15*
CC1CCN(c2ccc(NC(=O)c3ccc([N+](=O)[O-])o3)cc2)CC1 | 27 | · | 11* | 95 | 4 | -2 | 80* | 63*
Cc1cc(Nc2ccc(OC(F)F)cc2)cc(=O)n1-c1ccc(OC(F)F)cc1 | · | · | · | · | -3 | 0 | · | ·
Cc1ccc(C)c2sc(NC(=O)C3CC3)nc12 | 14 | -2 | 3 | 5 | 5 | -1 | · | ·
CCOC(=O)[C@]12CCCC=C1N(Cc1ccc(Cl)cc1Cl)C(=O)[C@H](CC(=O)N1CCN(C(=O)c3ccco3)CC1)C2 | · | · | · | · | -4 | -1 | · | ·
CC(CNC(=O)[C@H]1O[C@@H](n2cnc3c(=O)[nH]c(N)nc32)[C@H](O)[C@@H]1O)c1ccccc1 (stereo partly drawn) | · | · | · | · | 3 | -1 | · | ·
CCc1ccc(N=c2c([N+](=O)[O-])nn(-c3ccc4c(c3)OCCO4)n2O)cc1 | 41 | 6 | -1 | -3 | 0 | 0 | · | ·
CCOc1cc([N+](=O)[O-])c2nc(N)sc2c1 | 20 | 5 | 7.9* | -3 | 8 | -1 | 39* | 19*
CC(C)c1ccc(OCC(=O)N2CCCCCC2)c(Br)c1 | 20 | -4 | 7.8* | 61 | 3 | -1 | 86* | 29*
COc1ccc(Cl)cc1CC1(C)C(=O)Nc2ccc(-c3ccccc3OC)cc21 (stereo not drawn) | · | · | 12* | · | -6 | -1 | 33* | 12*
